This passage reports activation results from PubChem BioAssay AID540364 (The Scripps Research Institute Molecular Screening Center, 2011).

Hit rate of the full screen: of about 360,000 compounds, about 2,000 (0.56%) were called active. The entries come from a sample that favours actives as a whole. A number with no mark means an inactive call.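 How the source made its calls: active means activation above the average of all compounds screened plus 3 SD, cutoff fixed separately per campaign (cut at about 7.5% in these data); inactive means the rest.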

The assay in a line: FXN promoter activators, primary screen, cell-based, luciferase luminescence, HEK293 lucGAA850 (AID 540364).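 Further: 0% = DMSO wells and 100% = 10 µM SAHA wells.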 The settings on record: HEK293 lucGAA850 FXN promoter luciferase reporter, 24 h; at 6 µM; stronger effect = higher value; percent of 10 µM SAHA response. (In general: A reporter such as luciferase makes a cellular process visible.)
For `COc1cc2c(cc1CNC[C@H]1O[C@@H](n3cnc(C(N)=O)n3)[C@H](O)[C@@H]1O)OCO2`, the activation is -0.43%.
As for `CCn1c(CC(=O)Nc2ccccc2C)nnc1SCC(=O)NC1=NCCS1`, the figure is -0.89%; as for `CCC(C)c1ccc(NC(=S)N2CCCC2)cc1` (centres undefined), 2.31%; as for `Fc1ccccc1/C=N/Nc1cc(N2CCCCC2)ncn1`, 8.75% (active).
As for `COc1ccc(Nc2nc(NCc3ccco3)nc(N/N=C/c3ccccc3Cl)n2)cc1`, the figure is 0.27%.
The same measure for `Cc1ccc(-c2ccc(CN3C(C(C)C)C(=O)N(Cc4cn(CCC5OCCO5)nn4)CCS3(=O)=O)cc2)cc1` (centres undefined): -0.96%; for `COc1cc(NC(=S)NCCSc2ccc(C)cc2)cc(OC)c1`: 0.45%; for `CCOc1ccc(Nc2oc(Cc3ccccc3)nc2C#N)cc1`: 7.76% (active).
In the case of `Cc1noc(C)c1-c1ccc2ncnc(NC(C)c3ccco3)c2c1` (centres undefined), the activation is 10.2% (active).
Regarding `COc1ccc(C(O)c2nc(-c3ccc(OC)nc3)cs2)cc1` (centres undefined), the activation is 0.21%.
On to `CCOc1ccc(NC(=O)CN(C)C(=O)COc2cccc(CC)c2)cc1OCC`, for which the activation was 0.68%.
On to `O=C(N[C@H]1C/C=C\C(c2cccc(F)c2)N(Cc2ccccc2)C(=O)C1)OCC1c2ccccc2-c2ccccc21` (some centres undefined), for which the activation is -2.16%.
Regarding `Cc1nnc(Sc2nc3c(c(=O)[nH]c(=O)n3C)n2Cc2ccccc2)s1`, the activation was 21.3% (active).
For the compound `CC(=O)c1ccc(OC(=O)N2CCOCC2)cc1`, the activation was 0.72%.
Regarding `Cc1ccc(SC(CC(=O)c2ccc(C(C)(C)C)cc2)C(=O)O)cc1` (centres undefined), the activation was 9.01% (active).
As for `O=C(N/N=C/c1ccco1)c1csc2c1CCCC2`, the figure is 1.3%.
As for `Cc1ccc(S(=O)(=O)N(CC(=O)N/N=C/c2ccc(F)cc2)c2cccc3cccnc23)cc1`, the figure is -4.8%; as for `CC(C)CC(=O)N/C(N)=N/c1nc2ccccc2s1`, 4.47%; as for `COc1ccc(NC(=O)CSc2nc(SC)ns2)c(OC)c1`, 7.6% (active).
The same measure for `CCCCCCCCCCCCN1[C@@H](CC(C)=O)c2cc(F)cc(F)c2S1(=O)=O`: 0.59%.
Turning to `Cc1cc(=O)oc2c3c(cc(OCC(=O)NCC(O)c4ccccc4)c12)OC(C)(C)CC3` (centres undefined), the activation is 1.51%.
As for `COc1ccccc1N1CCN(C(=O)C(=O)N/N=C/c2ccccc2F)CC1`, the figure is -1.01%.
As for `COc1cc(/C=N/Nc2nc3ccccc3s2)ccc1O`, the figure is 8.92% (active); as for `COc1ccc(CN2CCCC(C(=O)c3ccc(Cl)cc3)C2)cc1Cn1cncn1` (centres undefined), 1.04%; as for `CCOC(=O)C1=C(CC)Nc2ccccc2N=C1NC(=O)c1cccc(S(=O)(=O)N2CCCC2)c1`, -2.08%.
The same measure for `Cc1ccc(OCC(=O)Nc2ccc(-c3nnc(-c4ccco4)o3)cc2)cc1`: 9.76% (active); for `CSCCC(NC(=O)COc1ccccc1)C(=O)OCC(=O)c1cc2ccccc2o1` (centres undefined): -0.05%.
For `O=C(NC1CCCCCCC1)c1cccs1`, the activation is 1.55%.
For the compound `CC(C)NC(=O)C1(C)CCCCN1Cc1cccc(C(F)(F)F)c1` (centres undefined), the activation was 0.98%.
As for `CC1(C(=O)NS(=O)(=O)c2ccccc2Cl)CCN1C(=O)c1cccc(F)c1` (centres undefined), the activation is 1.46%.
The same measure for `Cc1ccc2nsnc2c1NC(=O)c1ccccc1[N+](=O)[O-]`: 3.24%; for `O=C(CC1C(=O)NCCN1C(=O)c1ccc([N+](=O)[O-])cc1)Nc1cccc(Cl)c1` (centres undefined): 0.62%.
Consider `Cc1ccc(-c2cc(C(=O)N/N=C/C=C/c3ccccc3)n[nH]2)o1`, for which the activation is 1.11%.
`O=C(NCCCn1ccnc1)c1cc(Br)c(Br)s1`: the activation is 1.52%.
As for `CCOCCCNC(=O)C(NC(=O)CNC(=O)c1ccccc1)c1ccc(C)cc1` (centres undefined), the activation is 1.83%.
The same measure for `CCCOP(=O)(c1ccc(N(C)C)cc1)C(O)c1cc(OC)c(OC)c(OC)c1` (centres undefined): 0.98%.
On to `CC(C)c1ccc(NS(=O)(=O)c2cn(C)c(=O)n(C)c2=O)cc1`, for which the activation was 14.8% (active).
For the compound `COc1ccc(NC(=S)SC)cc1OC`, the activation is 0.31%.
The same measure for `Fc1ccc2nc(N3CCCCC3)sc2c1`: 8.32% (active); for `COc1ccc(OCc2cc(C(=O)NCC3(C)COC3)no2)c(Cl)c1`: 4.24%; for `CCC(C)N1C(=S)SC(C)(C)C1N(O)C(=O)NC1CCCCC1` (centres undefined): 0.24%.
The same measure for `COc1ccc(CNC(=O)c2c(C)cc(=O)oc2C)cc1OC`: -0.25%; for `Cc1ccc(C2C(C#N)C(C#N)N3CCCN23)cc1` (centres undefined): 3.84%.
As for `Cc1nc(-c2ccc(F)cc2)c(CC(=O)Nc2cccc(S(=O)(=O)N3CCOCC3)c2)s1`, the figure is -0.93%.
With `N#CCSc1nc2ccccc2c(=O)n1-c1ccccc1`, the activation was 9.45% (active).
Turning to `Cc1ccc(-c2nnc(-n3nnc4ccccc43)c3ccccc23)cc1`, the activation was 3.17%.
In the case of `Cc1ccc(OCc2nc(C#N)c(N3CCCC3)o2)cc1`, the activation was 1.46%.
For the compound `CN(c1ccccc1)c1nc(N)c([N+](=O)[O-])c(NCc2ccco2)n1`, the activation is 6.64%.
For `O=C(CCN1C(=O)c2ccncc2C1=O)Nc1ccc2c(c1)OCCO2`, the activation is -1.17%.
In the case of `CN(CC(=O)NCc1cccnc1)S(=O)(=O)c1cc(Cl)ccc1Cl`, the activation was -2.15%.
The same measure for `Cc1cccc(C(=O)Nc2ccccc2C(=O)NCc2cccnc2)c1`: 0.13%; for `CC(=O)CCS(=O)(=O)c1ccc(C)c(C)c1`: 0.08%; for `O=C(Nc1nnc(S(=O)(=O)N2CCCCCC2)s1)c1cccc(Br)c1`: 11% (active).
As for `CC(=O)c1ccc(-c2cnc3c(NC=O)cc(-c4cccc(NS(C)(=O)=O)c4)cn23)cc1`, the activation was -2.27%.
The same measure for `Cc1cc(C)nc(S/C=C/C(=O)c2ccccc2)n1`: 14.6% (active); for `N#C/C(=C(\O)CCl)c1nnc2n1CCCCC2`: -0.95%.
Turning to `O=S(=O)(c1ccc(F)cc1)N1CCN(C(=S)NC2CCCC2)CC1`, the activation is 3.66%.
As for `CC[C@]1(C(=O)OC)[C@H]2C(=O)N(C)C(=O)[C@H]2[C@H]2CN(C)C(=NCc3ccccc3)N21`, the figure is -0.41%.
With `COc1cc(/C=C/C(=O)Nc2ccc(OC)c(S(=O)(=O)N3CCOCC3)c2)ccc1OCC#N`, the activation is -0.85%.
The same measure for `Cc1cc(C)nc(SC(C)C(=O)N/N=C/c2cccs2)n1` (centres undefined): -1.1%; for `NC(=O)c1ccsc1NC(=O)COC(=O)COc1ccc(C=O)cc1`: 1.47%.
`CSCCC(NC(N)=O)C(=O)N(C)CC(=O)Nc1ccc(C)cc1` (centres undefined): the activation is 0.85%.
The same measure for `CCOc1cccc2cc(C(=O)OCC(=O)Nc3c(C)cccc3CC)c(=O)oc12`: 1.17%; for `Cc1ccc(S(=O)(=O)N(CCc2ccccc2)c2ccc3c(c2)C2CC3CCN2C(=O)OCc2ccccc2)cc1` (centres undefined): 0.17%; for `OC(c1ccc(Cl)c(F)c1)c1ncc(-c2ccccc2Cl)[nH]1` (centres undefined): 0.22%.
In the case of `CCc1ccc(N(C(=O)c2csnn2)C(C(=O)NC2CCCCC2)c2cccnc2)cc1` (centres undefined), the activation is -1.27%.
As for `Cc1cccc([C@@H]2[C@@H]3C(=O)N(Cc4ccccc4)C(=O)[C@@H]3[C@]3(Cc4ccc(Cl)cc4)C(=O)N(c4cccc(Cl)c4)C(=O)N23)c1`, the figure is 0.5%.
Consider `CC1(C(=O)NCc2ccc3c(c2)OCO3)CCN1C(=O)Cc1cccc2ccccc12` (centres undefined), for which the activation was 0.09%.
The same measure for `CCN1C[C@@H]2[C@@H]3C(=O)N(Cc4ccccc4)C(=O)[C@@H]3[C@](C)(C1=O)N2C(=O)c1ccc(C(C)(C)C)cc1`: 1.3%; for `CCN(C[C@H]1N[C@@](Cc2ccccc2)(C(=O)OC)[C@H]2C(=O)N(Cc3ccccc3)C(=O)[C@@H]12)C(=O)c1ccc(C)cc1`: -1.78%; for `COCc1cc(=O)oc2cc(NS(=O)(=O)c3ccc(C)cc3)ccc12`: 0.66%.
For `Cc1cc(C(=O)N/N=C\C(Br)=C\c2ccccc2)c(C)o1`, the activation is 11.4% (active).
For the compound `COc1ccc2c(c1)C(=C(C#N)C#N)C(=O)N2CCc1ccccc1`, the activation is 1.6%.
As for `O=C1CSC2=NCN(c3ccccc3)CN12`, the figure is 1.46%; as for `Cc1cc(=O)oc(C)c1C(=O)NCCN(C)Cc1ccccc1`, 1.1%; as for `CC(=O)c1ccc(NC(=O)CCc2nnc3ccc(NCc4ccco4)nn23)cc1`, 3.69%.
Consider `COc1cc2c(cc1OC)C(C(=O)Nc1cc(C)c(OC)c(C)c1)CC(=O)N2` (centres undefined), for which the activation was 1.49%.
Consider `CC(C)CCC(C)NC(=O)c1ccc2nccnc2c1` (centres undefined), for which the activation was 9.19% (active).
The same measure for `CC(C)CN(C(=O)CSc1nncn1C)C1CCS(=O)(=O)C1` (centres undefined): 0.57%; for `Nc1nc(NCCCN2CCOCC2)nc(Nc2ccccc2)c1[N+](=O)[O-]`: 0.67%.
`c1c2c(cc3sc(N4CCCCC4)nc13)OCCO2`: the activation was -6.92%.
The same measure for `CC(=O)c1cnc(-c2ccccc2)s1`: -1.26%; for `CC(OC(=O)CCC(=O)c1ccccc1)C(=O)Nc1ccc(F)cc1` (centres undefined): 0.37%; for `Cc1noc(C)c1-c1ccc(C(=O)NCc2ccncc2)c2occc12`: 3.59%.
As for `Cc1cccnc1CC(C)NC(=O)c1cc(COc2cncc(Cl)c2)on1` (centres undefined), the figure is 3.48%; as for `COc1ccc(-c2csc(Nc3ccc(O)cc3)n2)cc1`, 8.06% (active).
Take `CN(CCc1ccccn1)C(=O)CCC1CCCN(Cc2ccccc2OC(F)F)C1` (centres undefined): the activation was 0.65%.
The same measure for `Cc1ccc2[nH]c(=O)c(COC(=O)c3ccccn3)cc2c1`: -0.35%.
The same measure for `O=C(NCCCn1ccnc1)c1cc(-c2ccccc2)on1`: 20.8% (active); for `CN(C)CCNC(=O)c1cccc(-c2cnc3c(NC=O)cc(-c4cccc(C(F)(F)F)c4)cn23)c1`: -0.71%.
For `COc1ccc(CCNCC(O)Cn2ccc3ccccc32)cc1OC` (centres undefined), the activation was 0.29%.
Regarding `COC(=O)CCSc1cc([N+](=O)[O-])cc2c1c(C1OCCS1)nn2-c1ccccc1` (centres undefined), the activation was 4.76%.
The same measure for `COc1ccc(-c2cc3nc(NCCOc4ccccc4)ccn3n2)cc1`: 0.64%.
As to `Cc1ccc(O/C=C2\OC(=O)c3ccccc32)cc1`, the activation was -0.57%.
